# Measured values as given in PubChem BioAssay (Tox21).
# Inconclusive results are not listed. Unmarked numbers belong to inactive results. The source made the active and inactive calls. Unless noted, the call rests on the fitted dose curve; in most records, active means well fitted curve in the direction sought with a large enough effect in the repeat runs; inconclusive means weak or mixed curves; inactive means no such curve, though single readings can be large; an effect the other way counts as inactive or inconclusive.
# Molecular target: Estrogen receptor (Homo sapiens) (UniProt P03372)
# Sequence (P03372 whole entry, looked up): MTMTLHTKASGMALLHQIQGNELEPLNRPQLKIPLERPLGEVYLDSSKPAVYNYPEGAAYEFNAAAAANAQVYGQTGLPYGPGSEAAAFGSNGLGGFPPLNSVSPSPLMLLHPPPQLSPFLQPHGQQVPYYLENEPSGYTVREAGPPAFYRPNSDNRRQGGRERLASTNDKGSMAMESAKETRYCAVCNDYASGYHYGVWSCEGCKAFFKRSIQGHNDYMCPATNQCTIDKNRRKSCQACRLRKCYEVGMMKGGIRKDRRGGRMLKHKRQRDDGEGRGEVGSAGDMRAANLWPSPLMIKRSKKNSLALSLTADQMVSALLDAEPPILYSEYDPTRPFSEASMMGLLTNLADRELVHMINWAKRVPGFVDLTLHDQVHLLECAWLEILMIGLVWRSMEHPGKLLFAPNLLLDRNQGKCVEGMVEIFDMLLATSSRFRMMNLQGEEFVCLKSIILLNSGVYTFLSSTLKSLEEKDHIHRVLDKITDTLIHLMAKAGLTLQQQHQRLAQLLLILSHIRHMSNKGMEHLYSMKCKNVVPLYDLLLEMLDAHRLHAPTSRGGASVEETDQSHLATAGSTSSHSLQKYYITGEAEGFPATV
# Experiment: qHTS assay to identify small molecule antagonists of the estrogen receptor alpha (ER-alpha) signaling pathway using the BG1 cell line in the presence of 0.1 nM 17-beta-estradiol (AID 1259244); further: nearly all actives have a fitted effect of over 50% in size
# Details: VM7Luc4E2 (BG1) ERE-luciferase, antagonist mode, 0.1 nM E2, 22 h; series mostly up to 92.4 µM; activity change, negative = inhibition: at the top concentration
# Method in brief: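 Reporter is a stably transfected luciferase under four estrogen responsive elements in VM7Luc4E2 cells expressing native full-length ER-alpha; inhibition of 0.1 nM (final) 17beta-estradiol-driven signal over 22 h is read by luminescence.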
# On the % scale 0 is the no-effect control and ±100 the full control effect.
row,SMILES,"activity change, negative = inhibition"
1,Nc1ccc(/C=C/c2ccc(N)cc2S(=O)(=O)O)c(S(=O)(=O)O)c1,6.51% [at 0.349 µM]
2,CC(C)C(=O)c1ccccc1,3.05%
3,C=CC(C)(O)CC/C=C(\C)CC (centres undefined),2.93%
4,O=S1(=O)CCCC1,0%
5,NC(=O)NC(=O)Cc1ccccc1,3.23% [at 42.5 µM]
6,OC[C@@H](O)[C@H](O)[C@@H](O)[C@@H](O)CO,-1.34%
7,O=C(COCCOCCOCC(=O)Nc1c(I)cc(I)c(C(=O)O)c1I)Nc1c(I)cc(I)c(C(=O)O)c1I,6.98% [at 42.5 µM]
8,CN=C(NC#N)NCCSCc1csc(N=C(N)N)n1,6.54% [at 42.5 µM]
9,C=C[Si](C)(C)O[Si](C)(C)C=C,6.36%
10,NC(=O)C1(N2CCCCC2)CCN(CCCC(=O)c2ccc(F)cc2)CC1,-0.183% [at 42.5 µM]
11,O=S(=O)(O)CCO,26.5%
12,CCN(CC)C(=O)C1CN2CCc3cc(OC)c(OC)cc3C2CC1OC(C)=O (centres undefined),6.81% [at 42.5 µM]
13,O=c1[nH]c(=O)c2[nH]c(=O)[nH]c2[nH]1,-0.565% [at 8.39 µM]
14,N#CCCOCCOCCC#N,9.32%
15,Cc1cccc(C(=O)O)c1[N+](=O)[O-],9.4%
16,C=CCOc1c(Br)cc(C(C)(C)c2cc(Br)c(OCC=C)c(Br)c2)cc1Br,0.293% [at 42.5 µM]
17,CCCCCCCCOC(C)=O,-0.951%
18,C=CCOCC(CO)(COCC=C)COCC=C,-3.75% [at 42.5 µM]
19,C=CCOCC(O)CCl (centres undefined),-3.33%
20,O=C1OC(=O)c2cc(Oc3ccc4c(c3)C(=O)OC4=O)ccc21,1.09%
21,Cc1cc(O)c2c(c1)C(=O)c1cccc(O)c1C2=O,-21.1% [at 42.5 µM]
22,CO[Si](CCCS)(OC)OC,4.46%
23,CCCCC(CC)COC(=O)c1ccccc1 (centres undefined),-10.9%
24,CC(C)SCc1ccco1,4.31% [at 42.5 µM]
25,CCNC(=O)NCCCOc1cccc(CN2CCCCC2)c1,-12.3% [at 42.5 µM]
26,CCOC(=O)CC#N,12.4%
27,CCC(=O)c1ccc(O)cc1,6.15% [at 42.5 µM]
28,Cc1cc(C)cc([N+](=O)[O-])c1,5.1%
29,CCC(C)N (centres undefined),1.66%

# Tested on: not listed separately
# Experiment: qHTS assay to identify small molecule phospholipidosis (PLD) inducers (AID 1259344; active means well fitted curve in the direction sought with a large enough effect; an effect the other way counts as inactive or inconclusive)
# Details: HepG2 phospholipidosis, LipidTOX Red imaging, 24 h; series mostly up to 38.3 µM; PLD induction: at the top concentration
# Method in brief: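 After 4 h attachment on collagen I, HepG2 cells were dosed with compound alongside LipidTOX Red, kept 24 h at 37 C, fixed, and imaged for lamellar phospholipid pits.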
SMILES,PLD induction [%],outcome
Nc1ccc(/C=C/c2ccc(N)cc2S(=O)(=O)O)c(S(=O)(=O)O)c1,-0.522,
CO/N=C(/C(=O)N[C@@H]1C(=O)N2C(C(=O)O)=C(Cn3nnc(C)n3)CS[C@H]12)c1csc(N)n1,1.34,
NC(=O)NC(=O)Cc1ccccc1,-1.49,
O=C(COCCOCCOCC(=O)Nc1c(I)cc(I)c(C(=O)O)c1I)Nc1c(I)cc(I)c(C(=O)O)c1I,-0.31,
CN=C(NC#N)NCCSCc1csc(N=C(N)N)n1,-0.193,
NC(=O)C1(N2CCCCC2)CCN(CCCC(=O)c2ccc(F)cc2)CC1,15.5,
O=c1[nH]c(=O)c2[nH]c(=O)[nH]c2[nH]1,,inactive
CCC1Nc2cc(Cl)c(S(N)(=O)=O)cc2S(=O)(=O)N1 (centres undefined),-0.608,
CCNC(=O)NCCCOc1cccc(CN2CCCCC2)c1,-3.04,
CCC(=O)c1ccc(O)cc1,-0.473,
